Compounds with a hit are over-represented: about 19% of the library has one in this group of screens.
DT40 TDP1 CPT: qHTS for Inhibitors of human tyrosyl-DNA phosphodiesterase 1 (TDP1): qHTS in cells in presence of CPT; chicken DT40 Tdp1-/-;hTDP1 cells + 20 nM CPT, ATP luminescence, 48 h; Potency, µM (series often up to 46.2 µM), hits mostly inhibitors; 12% of 420,000 active; note: nearly all actives have a fitted effect of over 55% in size
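Chicken DT40 Tdp1-/- cells complemented with human TDP1, 400 cells/well, exposed to compounds plus 20 nM camptothecin for at least 48 h at 37 C; viability read as ATP content by CellTiter-Glo luminescence.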
HT1080 IDH1KD tx: qHTS for induction of synthetic lethality in tumor cells producing 2HG: qHTS for the HT-1080-IDH1KD cell line. HT-1080 IDH1 knockdown viability, ATP luminescence, 48 h. Potency, µM (top dose mostly 46.1 µM), actives largely listed as cytotoxic. 2% of 360,000 active. AID 686971, 2013
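HT-1080-IDH1KD cells (IDH1 knocked down), 750/well in RPMI with 5% FBS, treated with compound 48 h at 37 degrees C. Viability by CellTiter-Glo luminescence, normalised to DMSO and no-cell wells; concentration-response curves classed.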
DT40 TDP1 no CPT: qHTS for Inhibitors of human tyrosyl-DNA phosphodiesterase 1 (TDP1): qHTS in cells in absence of CPT; DT40 Tdp1-/- hTDP1 cells, no CPT, ATP luminescence, 48 h; Potency, µM (highest dose often 46.2 µM), hits mostly inhibitors; 15% of 420,000 active; note: nearly all actives have a fitted effect of over 55% in size
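Luminescent ATP content (CellTiter-Glo) served as the growth readout. Knockout chicken DT40 cells expressing human TDP1 were exposed to compounds without camptothecin for a minimum 48 hr at 37 °C.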
IL1B secr inh: qHTS for Inhibitors of Inflammasome Signaling: IL-1-beta AlphaLISA Primary Screen; THP-1 LPS/ATP IL-1B secretion, AlphaLISA, 16 h; active compounds read low; activity change, % at 57.5 µM; 4.7% of 360,000 active; AID 743279, 2014; in the data active = activity change below about -50%; inconclusive = mostly about -30% to -49%
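THP-1 cells pretreated 1 hr with compounds (up to 57.5 uM final), then stimulated with LPS (250 ng/mL final) plus ATP (1.25 mM final); secreted IL-1B measured by AlphaLISA after 16 hr, decreased signal indicating inhibition.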
HT1080NT lethal: qHTS for induction of synthetic lethality in tumor cells producing 2HG: qHTS for the HT-1080-NT fibrosarcoma cell line. 1.6% of 360,000 active. HT-1080-NT fibrosarcoma viability, CellTiter-Glo ATP luminescence, 48 h. Potency, µM (doses to about 46.1 µM), most hits filed as cytotoxic. AID 686970, 2013;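 note: NT is the 2HG producing partner of a matched IDH1 knockdown line; nearly all actives have a fitted effect of over 55% in size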
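Toxicity toward the 2HG-producing NT line was scored as %Activity, normalised to DMSO and no-cell wells, from CellTiter-Glo luminescence after 48 hours' treatment.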
Numbers stand for hits; 0 = inactive; ? = inconclusive; - = not tested or not shown. Unless noted, calls come from the whole dose curve; as a rule, active = well fitted curve in the direction sought with a large enough effect; inconclusive = small, poorly fitted or top-dose-only effect, or another doubt; inactive = no such curve, though single readings can be large; an effect the other way counts as inactive or inconclusive.

SMILES	DT40 TDP1 CPT	HT1080 IDH1KD tx	DT40 TDP1 no CPT	IL1B secr inh	HT1080NT lethal
COC(=O)c1ccc(COc2ccc(/C=C(\C#N)c3nc4ccccc4[nH]3)cc2OC)o1	7.3µM	0	5.8µM	0	0
COc1ccc(-c2sc(C(=O)c3ccc(Cl)cc3Cl)cc2CC(=O)O)cc1	?	?	?	0	?
CN1C(C(=O)c2ccccc2)=C(OC(=O)c2ccc(Br)cc2)c2ccccc2S1(=O)=O	?	-	21µM	-	-
CC(=O)N1CCN(CCS(=O)(=O)c2ccc(Br)cc2)CC1	0	0	0	-53.2	0
COc1ccc(O)c(/C=N/NC(=O)c2ccc(OCc3cccc(Br)c3)cc2)c1	4.61µM	5.17µM	5.8µM	0	1.64µM
O=C1C2C3C=CC(C4CC34)C2C(=O)N1/N=C/c1ccc(-c2ccc(F)cc2[N+](=O)[O-])o1 (stereo unspecified)	?	0	23.1µM	?	0
O=C(CSc1nnc(-c2ccco2)n1-c1ccccc1Cl)Nc1cccc(C(=O)O)c1	0	0	0	0	0
COc1ccc(CCN2C(=O)CN(C3CCCCCC3)C(=O)C2c2ccc(C)cc2)cc1OC (stereo unspecified)	?	-	23µM	-	-
CCOC(=O)C1=C(CP(=O)(c2ccccc2)c2ccccc2)NC(=O)NC1c1ccc(OC)cc1 (stereo unspecified)	0	0	0	0	0
COC(=O)CSc1nnc(-c2sc3ccccc3c2Cl)o1	0	0	0	0	0
Cc1cc(C)nc(N/N=C/c2ccccc2OCc2ccc(Cl)cc2)n1	16µM	?	?	0	0
CCC(=O)Nc1ccc(N2CCN(Cc3ccccc3)CC2)cc1	0	0	0	0	0
Cc1ccc(-c2nnnn2-c2ccccc2C(=O)O)cc1	0	0	0	0	0
OCCCNC(=S)Nc1ccc2nccnc2c1	0	0	?	0	0
C=CC[C@]12CC=CC(=O)[C@@]1(O)O[C@H](c1ccc(OC)c(OC)c1)[C@H]2C	10µM	0	5.8µM	-115	0
c1ccc2nccnc2c1	0.794µM	-	1.12µM	-	-
CCc1ccc(N2CC(C(=O)OCC(=O)c3c(N)n(CC(C)C)c(=O)n(C)c3=O)CC2=O)cc1 (stereo unspecified)	0	0	?	0	0
CCN(C(=O)Cn1cnc2onc(-c3ccc(F)cc3)c2c1=O)c1ccc(OC)cc1	18µM	-	12µM	-	-
O=C(Cn1ncn2c(cc3cc(F)ccc32)c1=O)NC1CCCCC1	0	-	0	-	-
O=C(Cc1ccc(Cl)cc1)N/N=C/c1cccc(O)c1	0	0	?	0	0
CC(=O)CS(=O)(=O)c1ccc(Oc2ccc(S(=O)(=O)CC(C)=O)cc2)cc1	?	0	?	0	0
Cc1ccc2sc(N3CCN(C(=O)C4=COCCO4)CC3)nc2c1C	0	0	?	?	0
Clc1ccccc1/C=N/Nc1cc(N2CCOCC2)ncn1	0	0	0	0	0
CCCc1nc2oc3c(NCC(C)O)ncnc3c2c2c1CCCC2 (stereo unspecified)	?	0	?	0	0
COc1ccc(C(=O)NCc2cccnc2)cc1C(=O)NCc1cccnc1	0	0	0	0	0
SMILES	DT40 TDP1 CPT	HT1080 IDH1KD tx	DT40 TDP1 no CPT	IL1B secr inh	HT1080NT lethal
c1ccc(-c2nnc(C(c3ccccc3)c3ccccc3)o2)cc1	26µM	0	18µM	0	0
COc1ccc(NC(=O)C2(C)Cc3c(-c4ccc(N(C)C)cc4)ccnc3O2)cc1 (stereo unspecified)	29.1µM	?	?	0	?
Cc1ccc(-c2nc3c4ccccc4n(Cc4cccc(Cl)c4)c(=O)n3n2)cc1	0	-	?	-	-
CC1(C)CC(=O)C=C(c2ccc(-c3cccc(C(N)=O)c3)cc2)C1=O	?	0	?	0	0
NS(=O)(=O)c1ccc(CCNC(=O)c2cccc(S(=O)(=O)N3CCc4ccccc43)c2)cc1	?	0	?	0	0
COc1ccc(NC(=O)C2(C)Cc3c(-c4cccc(C(F)(F)F)c4)ccnc3O2)cn1 (stereo unspecified)	5.17µM	?	2.91µM	0	?
CCc1ccc(Sc2cc(C(=O)NC(C)CC)c3ccccc3n2)cc1 (stereo unspecified)	16µM	-	16µM	-	-
Cc1cccc(CNc2ncnc3ccc(-c4cccnc4)cc23)c1	12µM	-	18µM	-	-
O=C(COC(=O)Cc1c(Cl)cccc1Cl)NCc1ccccc1	?	0	?	0	0
COC(=O)c1cc(CNC(=O)c2sccc2-c2ccccc2)ccc1OC	?	0	?	0	0
C=CC[C@@H](CC(=O)N[C@H](CO)Cc1ccccc1)C(=O)N[C@H](COC(=O)[C@@H](CC=C)CC(=O)OC(C)(C)C)Cc1ccccc1	?	0	?	-52	0
Clc1ccc(/C=C/c2nc3ccccc3[nH]2)c(Cl)c1	13µM	?	18µM	?	15µM
CC(C)Cc1nc2oc3c(N4CCN(CCO)CC4)ncnc3c2c2c1CCCC2	13µM	0	13µM	0	0
CC(=O)N1c2ccc(S(=O)(=O)N(C)Cc3ccccc3)cc2CC1C (stereo unspecified)	0	0	20.6µM	0	0
CC(C)=CCN1CCC(n2nccc2NC(=O)c2ccccc2Cl)CC1	0	0	20.6µM	?	0
Cc1ccc(C)c2sc(N3CCN(C(=O)c4ccc([N+](=O)[O-])o4)CC3)nc12	8.2µM	?	?	-103	?
CS(=O)(=O)Cc1ccc(C(=O)NC2CCCc3ccccc32)cc1 (stereo unspecified)	0	0	0	0	0
OC1c2cc(Br)ccc2N=C2CCCCCN21 (stereo unspecified)	?	0	16µM	0	0
O=C(CSc1nc(-c2ccccc2F)nc2cc(=O)[nH]n12)Nc1cccc(C(F)(F)F)c1	?	-	0	-	-
OC1O[C@H](c2ccc3c(c2)OCO3)[C@H]2CO[C@H](c3ccc4c(c3)OCO4)[C@@H]12 (stereo partly specified)	?	0	21µM	0	0
COc1cccc(OC)c1C(=O)Nc1cccc(-c2cn3ccsc3n2)c1	0	-	?	-	-
COC(=O)c1ccc(CSc2nc3ccccc3c(=O)n2Cc2ccco2)o1	23.1µM	0	16.4µM	0	?
COC(=O)c1ccc2nc(-c3cccc(Br)c3)c(Cc3ccccc3)n2c1	?	0	23µM	0	0
COc1ccc(CCNC(=O)Cc2ccc(NS(=O)(=O)c3ccc(F)cc3)cc2)cc1OC	0	0	0	?	0
CCN(CC)Cc1nc2c(c(=O)[nH]1)C1(CCCCC1)Cc1ccccc1-2	21µM	0	18µM	0	0
NC(=S)N/N=C\c1c2ccccc2cc2ccccc12	15µM	0	?	0	0
COC(=O)[C@@H]1CCCN1C(=O)CCc1nnc(CCc2c[nH]c3ccccc23)o1	?	0	?	-105	0
C[C@H](O)[C@@H]1CN2CCc3c([nH]c4ccccc34)[C@@H]2C[C@@H]1N(C)C(=O)Nc1ccc(F)cc1	?	0	?	0	0
C=C(C)c1cccc(C(C)(C)NC(=O)N2CCCC(C(N)=O)C2)c1 (stereo unspecified)	0	0	0	0	0
